Source: ChEMBL document CHEMBL3988442, “University of Dundee, Small-Polar-MMV Screening Library” (2021)
For some of these results: Measured potencies and affinities stand elsewhere.

What was measured:
Parameters in all cases: scale not given: direction of the effect not stated beside the values
[1] = target: Protein translocase subunit SecA (Escherichia coli (strain K12)) (UniProt P10408); test: Assay to Identify E. coli SecA ATPase Inhibitors; format: functional; settings: 30 µM
[2] = target: T1, Ubiquitin-activating enzyme e1, putative (Leishmania donovani (strain BPK282A1)) (UniProt E9BSI1); test: Leishmania donovani Ubiquitin Activating Enzyme (LdE1); format: functional; settings: 30 µM
T1 sequence (whole entry): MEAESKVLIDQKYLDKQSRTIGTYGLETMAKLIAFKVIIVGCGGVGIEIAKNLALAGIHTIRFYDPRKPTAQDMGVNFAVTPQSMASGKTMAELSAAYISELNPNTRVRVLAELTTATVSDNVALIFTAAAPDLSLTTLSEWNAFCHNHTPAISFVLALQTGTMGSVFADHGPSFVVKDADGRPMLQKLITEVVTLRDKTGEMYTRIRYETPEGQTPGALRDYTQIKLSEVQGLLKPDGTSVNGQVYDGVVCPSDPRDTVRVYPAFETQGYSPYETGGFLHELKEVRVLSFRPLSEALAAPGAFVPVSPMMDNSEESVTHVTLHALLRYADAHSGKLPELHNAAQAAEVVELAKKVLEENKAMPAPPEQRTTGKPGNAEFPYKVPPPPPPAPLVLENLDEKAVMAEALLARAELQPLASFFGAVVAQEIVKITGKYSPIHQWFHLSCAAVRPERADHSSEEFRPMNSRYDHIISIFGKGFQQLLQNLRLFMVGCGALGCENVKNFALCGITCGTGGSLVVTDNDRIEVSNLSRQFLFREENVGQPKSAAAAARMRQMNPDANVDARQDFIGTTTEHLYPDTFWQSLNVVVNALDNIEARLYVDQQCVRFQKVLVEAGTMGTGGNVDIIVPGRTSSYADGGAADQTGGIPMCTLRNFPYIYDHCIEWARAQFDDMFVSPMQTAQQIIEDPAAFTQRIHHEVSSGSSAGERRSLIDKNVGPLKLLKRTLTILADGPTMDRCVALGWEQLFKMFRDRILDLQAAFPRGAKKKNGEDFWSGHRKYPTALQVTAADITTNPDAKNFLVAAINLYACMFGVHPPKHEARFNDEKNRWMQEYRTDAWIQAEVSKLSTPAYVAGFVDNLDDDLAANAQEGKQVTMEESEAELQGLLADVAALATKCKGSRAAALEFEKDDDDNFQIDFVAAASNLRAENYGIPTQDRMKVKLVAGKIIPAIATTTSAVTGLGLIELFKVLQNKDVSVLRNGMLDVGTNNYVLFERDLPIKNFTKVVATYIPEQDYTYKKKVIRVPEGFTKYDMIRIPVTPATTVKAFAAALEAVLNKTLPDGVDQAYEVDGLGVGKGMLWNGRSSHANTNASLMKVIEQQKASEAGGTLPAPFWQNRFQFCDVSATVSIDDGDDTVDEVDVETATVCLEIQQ

[3] = target: AMP-activated protein kinase, AMPK (Homo sapiens) (UniProt P54646+O43741+P54619+Q9UGJ0+Q9Y478+Q13131+Q9UGI9); test: AMP-dependent Kinase enzyme assay. An in vitro enzyme assay that detects ADP turnover that is directly proportional to AMPK activity. This uses naive AMPK that is activated during the assay with MK-8722; format: functional; settings: 30 µM
[4] = target: Sialic acid-binding Ig-like lectin 9 (Homo sapiens) (UniProt Q9Y336); test: Hs-Siglec9 ALPHAscreen SOP 20170721; settings: 10 µM
Sialic acid-binding Ig-like lectin 9 (Homo sapiens), sequence (Q9Y336 whole entry): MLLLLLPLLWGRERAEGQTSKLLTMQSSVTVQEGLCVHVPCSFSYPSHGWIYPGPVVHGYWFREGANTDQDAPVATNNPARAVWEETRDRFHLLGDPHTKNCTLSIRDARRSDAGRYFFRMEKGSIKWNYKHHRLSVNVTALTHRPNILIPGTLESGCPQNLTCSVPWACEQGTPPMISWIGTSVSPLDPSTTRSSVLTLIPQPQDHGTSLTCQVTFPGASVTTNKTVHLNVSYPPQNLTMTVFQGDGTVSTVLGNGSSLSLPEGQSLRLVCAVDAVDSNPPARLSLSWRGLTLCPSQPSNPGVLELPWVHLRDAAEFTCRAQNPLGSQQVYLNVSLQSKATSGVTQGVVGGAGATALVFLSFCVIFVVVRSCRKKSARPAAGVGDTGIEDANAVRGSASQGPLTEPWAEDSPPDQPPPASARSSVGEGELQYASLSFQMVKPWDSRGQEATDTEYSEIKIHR

[5] = tested on: Trypanosoma cruzi; test: Trypanosoma cruzi phosphomannomutase and mannose-1-phosphate guanylyltransferase assay; format: functional; settings: 10 µM
[6] = target: T2, Arginase-2, mitochondrial (Homo sapiens) (UniProt P78540); test: in vitro enzyme assay to detect the production of urea directly proportional to the activity of Arginase II; format: functional; settings: 33.3 µM; note: in the data most compounds retested in dose-response had high values
T2 sequence (whole entry): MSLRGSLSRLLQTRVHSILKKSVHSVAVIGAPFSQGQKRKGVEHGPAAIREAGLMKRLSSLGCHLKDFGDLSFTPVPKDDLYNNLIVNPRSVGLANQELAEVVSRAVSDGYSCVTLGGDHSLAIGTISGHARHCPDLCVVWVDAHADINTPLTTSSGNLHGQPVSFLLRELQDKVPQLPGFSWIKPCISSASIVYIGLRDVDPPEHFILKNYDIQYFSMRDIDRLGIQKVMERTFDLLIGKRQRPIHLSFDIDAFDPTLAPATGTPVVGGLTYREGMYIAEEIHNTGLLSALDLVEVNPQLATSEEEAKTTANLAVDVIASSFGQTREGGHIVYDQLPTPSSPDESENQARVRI

[7] = target: T3, Proteasome subunit beta (Trypanosoma cruzi) (UniProt O96673); test: Trypanosoma cruzi proteasome chymotrypsin-like activity (TcProtChymo) assay.; note: in the data most compounds retested in dose-response had high values; format: functional; settings: 9.37 µM
T3 sequence (whole entry): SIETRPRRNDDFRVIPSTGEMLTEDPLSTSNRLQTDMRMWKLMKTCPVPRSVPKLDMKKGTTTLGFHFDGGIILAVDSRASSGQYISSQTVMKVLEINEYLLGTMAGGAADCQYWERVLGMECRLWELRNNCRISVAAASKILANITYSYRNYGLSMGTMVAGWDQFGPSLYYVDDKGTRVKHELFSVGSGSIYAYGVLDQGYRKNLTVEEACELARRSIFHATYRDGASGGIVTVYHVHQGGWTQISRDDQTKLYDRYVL

[8] = species on record: Homo sapiens; test: To identify inhibition of the IFN signalling (Jak-Stat) pathway via expression of an eGFP reporter gene under the control of an IFN-stimulated response element (ISRE) containing MxA promoter.; format: functional; settings: 30 µM
[9] = target: T4, Tyrosyl-tRNA synthetase, putative (Trypanosoma cruzi (strain CL Brener)) (UniProt Q4DSP6); test: Trypanosoma cruzi tyrosyl tRNA synthetase (TcYRS) _High Tyrosine SOP; format: functional; settings: 30 µM; note: in the data most compounds retested in dose-response had high values
T4 sequence (whole entry): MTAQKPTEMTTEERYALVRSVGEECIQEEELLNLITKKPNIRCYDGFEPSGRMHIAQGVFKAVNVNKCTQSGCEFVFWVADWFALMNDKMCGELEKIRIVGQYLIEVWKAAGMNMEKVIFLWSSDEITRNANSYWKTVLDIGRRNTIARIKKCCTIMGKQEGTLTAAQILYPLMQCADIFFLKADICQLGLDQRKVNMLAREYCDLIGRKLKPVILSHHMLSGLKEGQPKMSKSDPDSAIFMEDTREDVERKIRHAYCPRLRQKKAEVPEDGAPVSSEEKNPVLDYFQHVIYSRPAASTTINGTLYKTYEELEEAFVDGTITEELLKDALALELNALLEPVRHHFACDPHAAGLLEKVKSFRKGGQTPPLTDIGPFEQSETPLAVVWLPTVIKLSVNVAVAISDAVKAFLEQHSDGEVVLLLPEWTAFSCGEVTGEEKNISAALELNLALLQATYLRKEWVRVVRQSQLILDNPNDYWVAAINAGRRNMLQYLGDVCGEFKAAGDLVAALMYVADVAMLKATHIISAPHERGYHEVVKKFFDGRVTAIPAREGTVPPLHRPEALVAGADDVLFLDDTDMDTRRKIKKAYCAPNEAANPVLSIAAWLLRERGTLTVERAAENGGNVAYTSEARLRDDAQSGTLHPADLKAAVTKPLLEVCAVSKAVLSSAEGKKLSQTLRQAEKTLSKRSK

[10] = target: T4, Tyrosyl-tRNA synthetase, putative (Trypanosoma cruzi (strain CL Brener)); test: Trypanosoma cruzi tyrosyl tRNA synthetase (TcYRS) SOP; format: functional; settings: 30 µM
[11] = target: Chromo domain-containing protein 1 (Saccharomyces cerevisiae (strain ATCC 204508 / S288c) (Baker's yeast)) (UniProt P32657); test: ScCHD-1 Enzyme Inhibition Assay; format: functional; settings: 30 µM; note: in the data most compounds retested in dose-response had high values
Chromo domain-containing protein 1 (Saccharomyces cerevisiae (strain ATCC 204508 / S288c) (Baker's yeast)), sequence (P32657 whole entry, the tested form may be a part): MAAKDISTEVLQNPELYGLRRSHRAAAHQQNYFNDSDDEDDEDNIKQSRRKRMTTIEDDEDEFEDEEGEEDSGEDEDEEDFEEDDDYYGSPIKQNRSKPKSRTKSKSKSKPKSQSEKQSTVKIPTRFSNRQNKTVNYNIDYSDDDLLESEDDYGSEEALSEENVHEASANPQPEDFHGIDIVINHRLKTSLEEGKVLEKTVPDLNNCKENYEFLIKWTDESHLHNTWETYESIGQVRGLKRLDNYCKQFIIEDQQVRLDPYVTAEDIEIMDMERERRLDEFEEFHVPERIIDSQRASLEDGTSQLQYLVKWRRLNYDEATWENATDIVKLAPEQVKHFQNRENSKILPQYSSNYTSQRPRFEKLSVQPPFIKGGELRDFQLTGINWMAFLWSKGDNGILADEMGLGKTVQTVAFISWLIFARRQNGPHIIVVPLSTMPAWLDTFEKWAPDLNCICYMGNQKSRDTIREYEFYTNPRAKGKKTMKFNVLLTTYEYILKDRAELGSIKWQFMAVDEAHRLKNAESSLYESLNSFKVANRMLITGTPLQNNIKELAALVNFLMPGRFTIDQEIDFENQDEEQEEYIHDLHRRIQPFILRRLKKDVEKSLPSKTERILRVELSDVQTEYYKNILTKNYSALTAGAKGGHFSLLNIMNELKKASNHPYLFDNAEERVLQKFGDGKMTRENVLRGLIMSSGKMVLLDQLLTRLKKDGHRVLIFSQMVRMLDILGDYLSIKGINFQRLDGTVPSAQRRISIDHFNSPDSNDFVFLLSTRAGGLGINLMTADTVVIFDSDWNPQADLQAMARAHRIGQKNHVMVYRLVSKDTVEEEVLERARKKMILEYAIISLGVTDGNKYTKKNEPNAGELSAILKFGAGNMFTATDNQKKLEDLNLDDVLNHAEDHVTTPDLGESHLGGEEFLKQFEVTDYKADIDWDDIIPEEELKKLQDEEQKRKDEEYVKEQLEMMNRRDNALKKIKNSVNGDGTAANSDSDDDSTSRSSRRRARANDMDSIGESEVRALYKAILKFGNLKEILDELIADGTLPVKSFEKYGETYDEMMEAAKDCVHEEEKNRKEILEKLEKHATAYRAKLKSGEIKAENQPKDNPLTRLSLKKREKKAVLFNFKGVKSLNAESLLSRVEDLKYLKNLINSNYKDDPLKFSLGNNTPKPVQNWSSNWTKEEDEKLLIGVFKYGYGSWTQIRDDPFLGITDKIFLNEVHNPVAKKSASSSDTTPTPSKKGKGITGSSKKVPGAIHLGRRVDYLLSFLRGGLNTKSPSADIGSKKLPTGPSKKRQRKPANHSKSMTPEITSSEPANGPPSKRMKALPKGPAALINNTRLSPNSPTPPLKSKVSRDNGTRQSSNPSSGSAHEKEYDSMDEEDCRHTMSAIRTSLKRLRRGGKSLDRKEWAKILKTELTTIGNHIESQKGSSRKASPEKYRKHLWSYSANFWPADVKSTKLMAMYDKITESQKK

Protein translocase subunit SecA (Escherichia coli (strain K12)), sequence (P10408 whole entry): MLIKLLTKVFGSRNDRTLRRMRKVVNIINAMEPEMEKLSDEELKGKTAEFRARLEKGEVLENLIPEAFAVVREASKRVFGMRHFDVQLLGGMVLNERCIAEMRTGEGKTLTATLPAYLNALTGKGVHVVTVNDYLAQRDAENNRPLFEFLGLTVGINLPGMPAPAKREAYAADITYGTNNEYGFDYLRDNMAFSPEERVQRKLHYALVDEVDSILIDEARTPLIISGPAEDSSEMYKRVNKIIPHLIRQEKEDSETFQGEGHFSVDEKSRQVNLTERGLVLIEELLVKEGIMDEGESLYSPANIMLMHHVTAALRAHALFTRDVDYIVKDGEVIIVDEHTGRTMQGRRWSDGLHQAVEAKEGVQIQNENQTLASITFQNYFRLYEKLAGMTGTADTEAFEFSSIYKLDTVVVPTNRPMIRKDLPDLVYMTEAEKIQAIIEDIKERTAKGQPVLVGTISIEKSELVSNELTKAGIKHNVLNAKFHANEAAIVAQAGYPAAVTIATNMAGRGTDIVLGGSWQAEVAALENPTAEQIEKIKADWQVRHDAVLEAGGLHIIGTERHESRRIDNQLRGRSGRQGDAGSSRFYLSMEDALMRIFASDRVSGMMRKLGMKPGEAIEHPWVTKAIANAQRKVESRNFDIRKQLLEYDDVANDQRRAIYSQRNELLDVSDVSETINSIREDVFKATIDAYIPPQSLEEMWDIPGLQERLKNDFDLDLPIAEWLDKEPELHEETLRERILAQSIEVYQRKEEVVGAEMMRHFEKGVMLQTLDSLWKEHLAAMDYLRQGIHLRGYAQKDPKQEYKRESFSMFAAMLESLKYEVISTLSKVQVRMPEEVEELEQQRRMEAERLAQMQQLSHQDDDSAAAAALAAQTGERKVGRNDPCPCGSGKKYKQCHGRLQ

Compound | Percent Effect [1] [%] | Percent Effect [2] [%] | Percent Effect [3] [%] | Percent Effect [4] [%] | Percent Effect [5] [%] | Percent Effect [6] [%] | Percent Effect [7] [%] | Percent Effect [8] [%] | Percent Effect [9] [%] | Percent Effect [10] [%] | Percent Effect [11] [%]
c1ccc(Oc2cc(CNCC3CNc4ccnn4C3)ccn2)cc1 (stereo unspecified) | -2.02 | 11.4 | -0.557 | -0.022 | 5.85 | 2.37 | 11.7 | 11.8 | 19.8 | 20.2 | -13.3
CC(C)CCNC(=O)c1sccc1N(C)S(=O)(=O)c1ccccc1 | -0.473 | 23.7 | -3.53 | -18.2 | -0.0974 | -3.55 | 10.3 | 23.3 | -3.19 | 5.2 | -3.5
CCOCC(=O)N1C[C@@H](NC(C)=O)[C@H](c2ccc(OC)cc2)C1 | -0.132 | 5.33 | -8.83 | 9.11 | 2.63 | 18.8 | 15.2 | 14.1 | 7.1 | 18.5 | -1.7
CC(C)(C)c1nc(CN2CCCC(Cn3cncn3)C2)cs1 (stereo unspecified) | -0.434 | 21.6 | -0.165 | -3.27 | 5 | -17.6 | 10.6 | 3.9 | 1.48 | 18.5 | -8.38
CC(C)c1nc(C2CCCN2C(=O)c2ccc(N(C)C)nn2)no1 (stereo unspecified) | -0.476 | 16.2 | -4.5 | -2.95 | 0.0929 | -4.25 | 6.1 | 24.1 | 3.96 | 15.8 | -5.4
O=C(NC1(c2nnn(Cc3ccncc3)n2)CCCC1)c1ccccc1 | -6.65 | 2.67 | -7.02 | 6.6 | 1.85 | 0.521 | -25.6 | -24.1 | 7.1 | 16.1 | -2.08
CC(C)(C)n1ncc2c1CCCC2NCc1cccc2c1OCO2 (stereo unspecified) | -2.65 | -1.27 | 2.85 | 2.62 | -4.41 | 6.24 | 10.1 | 12.2 | 1.04 | -5.06 | -10.4
O=C1N(Cc2cccc(F)c2F)CCCC1(O)CNC1CCCC1 (stereo unspecified) | -6.14 | 16 | -3.79 | 22.4 | 5.55 | 7.29 | 4.36 | 4.41 | 3.83 | 6.17 | 97.3
NC(=O)C1CCN(Cc2cccc(NC(=O)c3ccsc3)c2)CC1 | -6.14 | 2.67 | -1.03 | 5.05 | 3.99 | -2.08 | 7.85 | 17 | 7.1 | 13.6 | -5.67
CCN(CC)C(=O)c1cc(C2CCCN2C)ccn1 (stereo unspecified) | -5.39 | 23 | -2.48 | -2.94 | 0.988 | -2.55 | 15.4 | -5.61 | 5.38 | 11.7 | -12.8
COc1cc(CNC(=O)NCc2c(C)cc(C)[nH]c2=O)ccc1C | -6.17 | 7.89 | -0.139 | 4.36 | 5.64 | 1.15 | 11.9 | 6.94 | 2.45 | 12.2 | -9.57
